# Screening results (PubChem BioAssay)
# Shown are actives, neighbours in structure and some others; about 21% of the full set was active somewhere.
# Pf growth 96h – P. falciparum growth inhibition at 96 hour, primary screen for plastid delayed-death inhibitors. P. falciparum luciferase reporter growth, 96 h. Potency, µM (series often up to 28.7 µM), inactives show top-dose activity change, negative = inhibition, most hits filed as inhibitors. 320,000 tested, 6.9% active; note: potency is the fitted concentration of half-maximal effect; % is set by controls: 0 for no effect and ±100 for the full control effect
#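 Parasite growth measured via integrated firefly luciferase reporter in P. falciparum. Infected erythrocytes at 2% hematocrit, 0.05% parasitemia final were treated 96 hours at 37 C under 5% CO2, and luminescence was read.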
# Sm TGR block – inhibitors of Schistosoma mansoni thioredoxin glutathione reductase; Q962Y6; purified TGR, DTNB reduction, TNB absorbance 405 nm; Potency, µM (highest dose often 114 µM), without a hit: at the top dose activity change, negative = inhibition, hits mostly inhibitors; 360,000 tested, 3% active; AID 485364; note: potency is the fitted concentration of half-maximal effect; % is set by controls: 0 for no effect and ±100 for the full control effect; nearly all actives have a fitted effect of over 60% in size
#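 Kinetic colorimetric format: TGR-catalysed, NADPH-driven DTNB reduction monitored via TNB absorbance. Enzyme dispensed at 20 nM; compound exposure 15 min at room temperature before reaction start.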
# CHX counter – affects cycloheximide protein synthesis inhibition readout, counter-screen; 300,000 tested, 12% active; AID 2314; cell reporter, cycloheximide protein synthesis inhibition counterscreen; max response, %; in the data active = max response mostly above about 13%, no sharp cut-off; inactive = mostly below about 14%; note: read at 38.3 µM for the half of the compounds with a filed dose; 0% is about no effect
# NS1 function inh – inhibitors of influenza NS1 protein function | Potency, µM (doses to about 46.1 µM), for inactives: at the highest dose activity, positive = more growth | 270,000 tested, 0.4% active | AID 2326; calls by dose curve; note: potency is the fitted concentration of half-maximal effect; actives are rising curves; nearly all actives have a fitted effect of over 50% in size
#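 Growth recovery, yeast-based: influenza A NS1 expressed in S. cerevisiae causes slow growth, and suppressors are detected by OD600. The parent strain without NS1 is used as positive control.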
# Pf growth 48h – P. falciparum growth inhibition at 48 hours (one generation) | P. falciparum luciferase growth in erythrocytes, 48 h | Potency, µM (highest dose often 28.7 µM), inactives show top-dose activity change, negative = inhibition, actives largely listed as inhibitors | 310,000 tested, 5.9% active | AID 504832; note: potency is the fitted concentration of half-maximal effect; % is set by controls: 0 for no effect and ±100 for the full control effect
#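 Erythrocytes infected with P. falciparum carrying an integrated firefly luciferase reporter (2% hematocrit, 0.1% parasitemia final) were exposed to compounds in RPMI 1640 with 0.5% Albumax at 37 C, 5% CO2. Growth inhibition was scored as reduced luminescence.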
# Shiga inhibitor – inhibitors of Shiga toxin in Vero cells; AID 2315; Vero cells, Shiga toxin protein synthesis inhibition reporter; inhibition, % at 38.7 µM; 290,000 tested, 9.2% active; in the data active = inhibition mostly above about 28%, no sharp cut-off; inactive = mostly below about 43%; note: 0% is about no effect
# The depositor's hits bear a star; i = inactive; ? = inconclusive; · = no result given; [ ] = remark or other dose. Unless noted, calls come from the whole dose curve; as a rule, active = well fitted curve in the direction sought with a large enough effect; inconclusive = small, poorly fitted or top-dose-only effect, or another doubt; inactive = no such curve, though single readings can be large; an effect the other way counts as inactive or inconclusive.
SMILES,Pf growth 96h,Sm TGR block,CHX counter,NS1 function inh,Pf growth 48h,Shiga inhibitor
O=C(COc1ccc(Cl)cc1)NC1=NN(c2ccccc2)C(=O)C1,8.3µM*,9%,-4,?,8%,-4
COc1cccc(C(=O)NNC(=O)c2cccnc2)c1,35%,6%,7,-1%,23%,-7
Cc1ccc(OCc2nnc(NC(=O)c3ccco3)s2)cc1,5%,-23%,-2,-34%,·,-19
COc1ccccc1-c1noc(-c2ccc(N(C)Cc3ccccc3)c([N+](=O)[O-])c2)n1,·,0%,·,·,·,·
C/C(=N\Nc1ccc(Cl)cc1)c1c(O)cc(C)oc1=O,103%,22µM*,18,·,i,12
CCCS(=O)(=O)c1c(S(=O)(=O)CCC)c2ccccn2c1C(=O)OC,·,28µM*,-1,-100%,2%,-11
CCS(=O)(=O)N1CC(=O)N(c2cccc(C)c2C)C(C)(C(=O)NC2CCCCCC2)C1 (centres undefined),·,10%,·,·,·,·
CCC(Oc1ccccc1)C(=O)Nc1ccc2oc(-c3ccc(OC)cc3)nc2c1 (centres undefined),·,-1%,·,·,·,·
CC(=O)C1C(=O)c2c(cccc2[N+](=O)[O-])C1=Nc1ccc(S(N)(=O)=O)cc1 (centres undefined),5%,?,30*,3%,1%,41
CC(C)(C)c1csc(NC(=O)c2ccc(Br)o2)n1,-20%,3%,47*,-58%,6%,99*
COC(=O)c1c(C)[nH]c(C(=O)C(Cc2ccccc2)N(C)C)c1C (centres undefined),·,3%,26*,-1%,2%,96*
Cc1ccccc1NC(=O)c1cc2c(=O)n3cccc(C)c3nc2s1,14%,1%,-1,-2%,11%,2
COC(=O)Nc1ccc(S(=O)(=O)N2CCCc3ccccc32)cc1,39%,1%,18*,-23%,?,41*
COC(=O)c1ccc(NC(=O)CCN2CCCCC2)cc1,1.5µM*,7%,2,-10%,-10%,24
Cn1c(COc2ccc(Cl)cc2)nnc1SCC(=O)NC1CCCC1,?,14%,-6,-2%,2%,-5
CCc1cccc(NC(=O)c2cc(OC)c(OC)c(OC)c2)c1,2%[1.15 µM],6%,7,·,-1%,16
COc1ccc(CCn2c(-c3ccccc3)nc3c(c(=O)c4ccccc4n3C)c2=O)cc1,?,7%,-2,13%,0%,-12
COc1ccc2c(c1)CC/C(=C/c1ccco1)C2=O,0%,-1%,56*,-10%,247%,120*
O=C(OCCN1CCOCC1)c1ccc(Cl)cc1Cl,-30%,-13%,39*,-6%,-23%,48*
COC(=O)C1=COC(C)C2CN3CCc4c([nH]c5cc(OC)c(OC)cc45)C3CC12 (centres undefined),0.83µM*,20µM*,-2,?,?,-10
COC(=O)c1ccccc1NC(=O)c1sc2nc(C)cc(C)c2c1NC(=O)c1ccccc1Cl,·,-4%,·,·,·,·
CC1=CC(C)(C)[N+](C)=CN1c1ccccc1,8.3µM*,-17%,-4,5%,?,-8
Cc1cc(N2CCN(C)CC2)nc2ccc(NC(=S)N3CCCCCC3)cc12,9%,-5%,15,4%,?,51
Cc1cc(C(=O)NP(=O)(N2CC(C)OC(C)C2)N2CC(C)OC(C)C2)c(C)n1C1CC1 (centres undefined),10%,?,2,·,-3%,7
Nc1c(C(=O)O)sc2nc3c(cc12)CCCC3,29%,0%,-1,8%,31%,4
SMILES,Pf growth 96h,Sm TGR block,CHX counter,NS1 function inh,Pf growth 48h,Shiga inhibitor
C/C=C/Cn1c(N(C)Cc2ccccc2)nc2c1c(=O)[nH]c(=O)n2C,8.3µM*,1%,1,?,?,-12
Cc1ccsc1-c1nc(CN2CCN(C)C(=O)[C@@H]2C)c(C)o1,i,32µM*,2,6%,-18%,30
CCc1nnc(NC(=O)CSc2ncc(-c3ccccc3)n2C)s1,25%,6%,54*,·,65%,102*
COc1cccc(SCc2noc(C(=O)NC(C)C)c2C(=O)NC(C)C)c1,?,-18%,·,·,?,·
Cc1nn2c(C)c(C(=O)NCc3cccc(Br)c3)cnc2c1-c1ccccc1,·,-9%,·,·,·,·
Cc1ccccc1Cn1c(CN2CCC(C(=O)NCCc3ccccc3)CC2)cc2ccccc21,·,1%,·,·,·,·
CCc1ccc(OC(=O)/C=C/c2ccco2)cc1,?,28µM*,33*,6%,1%,30*
CCCOc1ccc(Cl)cc1/C=C1/C(=O)ON=C1C,0%,14µM*,2,9%,-12%,-1
